This excerpt belongs to a sample that is enriched for hits.
DT40 TDP1 no CPT = qHTS for Inhibitors of human tyrosyl-DNA phosphodiesterase 1 (TDP1): qHTS in cells in absence of CPT | DT40 Tdp1-/- hTDP1 cells, no CPT, ATP luminescence, 48 h | Potency, µM (doses to about 46.2 µM), usual class: inhibitors | hit rate 15% among 420,000 | AID 686978, 2013; note: nearly all actives have a fitted effect of over 55% in size
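No-CPT arm: Tdp1-/-;hTDP1 DT40 cells (400/well) plus compounds, incubated ≥48 hr at 37 °C. Readout CellTiter-Glo luminescence.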
HT1080 IDH1KD tx = HT-1080 IDH1 knockdown cell toxicity (counter line). HT-1080 IDH1 knockdown viability, ATP luminescence, 48 h. Potency, µM (doses to about 46.1 µM), most hits filed as cytotoxic. hit rate 2% among 360,000. AID 686971
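% activity derives from luminescence (CellTiter-Glo), normalised to DMSO and no-cell wells. HT-1080-IDH1KD cells, 750/well, had 48 h compound exposure at 37 °C.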
HT1080NT lethal = kills 2HG-producing HT-1080-NT fibrosarcoma cells | AID 686970 | hit rate 1.6% among 360,000 | Potency, µM (titrated, usually from 46.1 µM), most hits filed as cytotoxic | HT-1080-NT fibrosarcoma viability, CellTiter-Glo ATP luminescence, 48 h;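 note: NT is the 2HG producing partner of a matched IDH1 knockdown line; nearly all actives have a fitted effect of over 55% in size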
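Viability of the 2HG-overproducing fibrosarcoma line after 48 hours of compound exposure at 37 degrees C was determined by luminescence with CellTiter-Glo, and concentration-effect curves were then fitted and categorized.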
ALOX12 inh = blocks human arachidonate 12S-lipoxygenase | Potency, µM (titrated, usually from 108 µM), actives largely listed as inhibitors | hit rate 1.1% among 580,000 | purified 12hLO, xylenol orange hydroperoxide absorbance | AID 1671190
Target sequence (P18054 whole entry, looked up): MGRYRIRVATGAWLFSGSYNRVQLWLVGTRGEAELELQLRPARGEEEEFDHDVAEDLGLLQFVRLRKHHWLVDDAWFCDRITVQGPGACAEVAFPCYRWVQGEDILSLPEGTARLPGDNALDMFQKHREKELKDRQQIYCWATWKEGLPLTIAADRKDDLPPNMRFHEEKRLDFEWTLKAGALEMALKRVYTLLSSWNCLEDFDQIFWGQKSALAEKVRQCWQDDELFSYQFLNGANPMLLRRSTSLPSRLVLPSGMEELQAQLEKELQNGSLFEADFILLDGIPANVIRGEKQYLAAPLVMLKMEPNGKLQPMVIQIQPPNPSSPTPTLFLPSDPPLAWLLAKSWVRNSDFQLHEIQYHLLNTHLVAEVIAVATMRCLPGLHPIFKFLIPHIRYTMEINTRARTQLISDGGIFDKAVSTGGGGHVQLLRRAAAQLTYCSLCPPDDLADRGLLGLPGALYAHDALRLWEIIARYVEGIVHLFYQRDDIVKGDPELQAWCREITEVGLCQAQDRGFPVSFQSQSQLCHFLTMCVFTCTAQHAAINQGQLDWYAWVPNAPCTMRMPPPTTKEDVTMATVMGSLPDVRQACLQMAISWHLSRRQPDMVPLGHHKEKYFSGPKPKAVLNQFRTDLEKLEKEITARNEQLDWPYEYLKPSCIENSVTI
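Purified human 12hLO at 150 nM in 25 mM Hepes, 0.01% Triton X-100, pH 7.0, preincubated 15 min at room temperature with compound. Reaction started with 40 uM arachidonic acid, 30 min at room temperature. Hydroperoxide measured by Fe-xylenol orange, 573/405 nm absorbance ratio.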
IL-1B inflam inh = inflammasome signaling inhibition, IL-1 beta readout | THP-1 LPS/ATP IL-1B secretion, AlphaLISA, 16 h; hits give low values | activity change, % at 57.5 µM | hit rate 4.7% among 360,000; in the data active = activity change below about -50%; inconclusive = mostly about -30% to -49%
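THP-1 cells pretreated 1 hr with compounds (up to 57.5 uM final), then stimulated with LPS (250 ng/mL final) plus ATP (1.25 mM final); secreted IL-1B measured by AlphaLISA after 16 hr, decreased signal indicating inhibition.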
TDP1 cell CPT = DT40-hTDP1 cell growth loss with CPT. Potency, µM (series often up to 46.2 µM), actives largely listed as inhibitors. hit rate 12% among 420,000. AID 686979. chicken DT40 Tdp1-/-;hTDP1 cells + 20 nM CPT, ATP luminescence, 48 h; note: nearly all actives have a fitted effect of over 55% in size
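Cell growth measured by CellTiter-Glo luminescence after a minimum 48 h, 37 C compound exposure with 20 nM CPT in Tdp1-knockout DT40 cells stably expressing hTDP1, seeded 400/well; qHTS titration format.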
A number is an active result; n = inactive; u = inconclusive; x = not tested or not shown. Unless noted, calls come from the whole dose curve; as a rule, active = well fitted curve in the direction sought with a large enough effect; inconclusive = small, poorly fitted or top-dose-only effect, or another doubt; inactive = no such curve, though single readings can be large; an effect the other way counts as inactive or inconclusive.

SMILES	DT40 TDP1 no CPT	HT1080 IDH1KD tx	HT1080NT lethal	ALOX12 inh	IL-1B inflam inh	TDP1 cell CPT
Cc1ccc2nc(-c3ccc(NC(=O)c4cccc(F)c4)cc3)oc2c1	x	x	x	n	x	x
CC(C)n1ncc2c(C(=O)Nc3ccc(Br)cc3F)c3c(nc21)CCC3	x	x	x	n	x	x
COc1cc(C(O)c2nc(-c3cccc(C(C)C)c3)cs2)ccc1F (stereo not drawn)	18µM	u	u	u	n	u
O=C(c1cc(S(=O)(=O)N2CCCCC2)ccc1Cl)N1CCOCC1	n	n	n	n	n	n
COc1ccc(CNC(=O)C2(C)Cc3c(-c4cccc(NC(C)=O)c4)ccnc3O2)cc1OC (stereo not drawn)	18µM	u	n	n	n	u
O=C(Nc1ccc(-c2csc(-c3ccccc3)n2)cc1)c1ccccc1Cl	u	n	n	n	n	20.6µM
CC(C#N)Sc1nc(-c2cccs2)cc(C(F)(F)F)c1C#N (stereo not drawn)	x	x	x	n	x	x
O=C1CN(C(=O)c2ccc(Cl)c(S(=O)(=O)N3CCc4ccccc43)c2)c2ccccc2N1	21µM	u	7.3µM	n	n	16µM
CC(OC(=O)C1=NN(C)C(=O)CC1)C(=O)c1c[nH]c2ccccc12 (stereo not drawn)	x	x	x	n	x	x
CCOc1ccc(-c2nnc(SCC(=O)N(CC)c3cccc(C)c3)o2)cc1	10µM	x	x	n	x	21µM
CN(C)c1cccc(-c2cc(-c3cn[nH]c3)c3cncn3c2)c1	x	x	x	n	x	x
O=C(c1cn(CCOc2ccccc2F)c2ccccc12)C1CCCCC1	16µM	x	x	n	x	u
CCCNC(=O)c1noc(-c2ccc(C#N)cc2)n1	x	x	x	n	x	x
COc1ccc(S(=O)(=O)N2CCN(c3cc(-c4ccccc4)nc4ncnn34)CC2)cc1	16µM	u	n	n	-69	21µM
CCCCCCSc1ccc([C@H]2N[C@@](C)(C(=O)OC)[C@H]3C(=O)N(C)C(=O)[C@@H]23)cc1	n	n	n	u	u	21µM
COCCNC(=O)CS(=O)(=O)Cc1nc(-c2ccccc2C)oc1C	x	x	x	n	x	x
CCc1cc(=O)oc2cc(OCc3nc(C)no3)ccc12	x	x	x	n	x	x
Cn1c(Cn2cccn2)nnc1C1CC(NC(=O)c2cc(C#N)c[nH]2)C1 (stereo not drawn)	x	x	x	n	x	x
C[C@@H](C(=O)NCC1CC1)[C@@H]1C[C@@]1(C)[C@@H](NC(=O)OCc1ccccc1)c1ccccc1	15µM	n	n	n	n	u
COc1ccc2c(C)c(CCC(=O)NCc3ccc(S(N)(=O)=O)cc3)c(=O)oc2c1C	x	x	x	n	x	x
COc1ccc2c(c1)CCc1cn[nH]c1-2	23µM	n	n	x	n	u
CC1CCN(CCCCOc2ccccc2F)CC1	15µM	n	n	n	n	u
C[C@@H]1[C@H](c2ccccc2)OCCS(=O)(=O)N1Cc1cccc(C(F)(F)F)c1	17.8µM	x	x	x	x	u
Cc1ccc(-c2cn(-c3cccc(Cl)c3)c(S(=O)(=O)CC(=O)Nc3ccccc3F)n2)cc1	u	x	x	n	x	u
CC(Nc1nc(-c2cccnc2)nc2ccccc12)c1ccc(F)cc1 (stereo not drawn)	18µM	u	n	n	-68	26µM
SMILES	DT40 TDP1 no CPT	HT1080 IDH1KD tx	HT1080NT lethal	ALOX12 inh	IL-1B inflam inh	TDP1 cell CPT
S=C(c1ccc(-c2ccccc2Cl)o1)N1CCCCC1	16µM	n	n	u	n	u
COc1cccc(-c2cccc(-c3nc(C(=O)NCc4ccc5c(c4)OCO5)cc4c3[C@H](CCO)N(S(=O)C(C)(C)C)C4)c2)c1 (stereo partly drawn)	u	u	u	28µM	n	u
COc1cccc(N2CCN(C(=O)Cc3ccc(N4CCCC4=O)cc3)CC2)c1	x	x	x	n	x	x
N=c1oc2ccc(Cl)cc2cc1C(=O)NC1CCCCCC1	20.6µM	n	u	u	x	25.9µM
O=C(Cn1ccc(=O)[nH]c1=O)N1CCN(Cc2ccccc2)CC(O)C1 (stereo not drawn)	x	x	x	n	x	x
Cc1onc(-c2ccccc2)c1C(=O)Nc1sccc1C#N	n	n	n	n	-64.8	n
CCOCCn1c(=O)[nH]c2cc(C(=O)N(C)CCc3noc(C)n3)ccc21	x	x	x	n	x	x
CCc1ccc(OCc2n[nH]c(=S)n2Cc2ccccc2)cc1	u	n	n	u	n	u
O=C(O)CCCc1nc(-c2ccccc2)no1	n	n	n	n	n	n
C/C(=N/NC(=O)Cc1cccs1)c1ccco1	23µM	n	n	n	n	u
COc1ccccc1CNC(=O)Nc1ccc2c(c1)N(C)C(=O)c1ccccc1S2	u	x	x	n	x	u
CC1=NN2C(=N)/C(=C\c3cc(C)n(Cc4ccccc4)c3C)C(=O)N=C2S1	26µM	n	n	n	n	n
CC(=O)Nc1ccc(SC(C)C(=O)N(C)c2ccccc2)cc1 (stereo not drawn)	x	x	x	n	x	x
CCOC(=O)CNC(=S)SC	n	n	n	n	n	n
Clc1ccc(-c2nnc([C@H]3CCN(Cc4c[nH]c5ccccc45)C3)o2)cc1	x	x	x	n	x	x
O=C(/C=C\c1ccccc1)NCC(=O)N/N=C/c1ccc(O)cc1O	8.2µM	u	u	x	n	21µM
COc1ccc(C2=NN(c3nc(-c4ccccc4)c(CC(=O)O)s3)C(c3ccco3)C2)cc1 (stereo not drawn)	n	n	n	11µM	n	n
Fc1ccc(C(c2nnc(-c3ccccc3)o2)N2CCN(c3ccccc3)CC2)c(Cl)c1 (stereo not drawn)	21µM	x	x	n	x	u
O=[N+]([O-])c1ccc(Oc2ccc(Oc3ccc(C(F)(F)F)cn3)cc2)nc1	26µM	n	n	n	u	u
Cc1ccc(S(=O)(=O)NC(CCc2ccccc2)CC(=O)C(C)(C)C)cc1 (stereo not drawn)	16µM	n	n	x	n	23µM
